# Several values for one entry are separate records, joined by “and”; a condition that tells them apart may be missing. Identical values can stand only once.
# Legend:
# Format in all cases: functional
# [1] = molecular target: Solute carrier family 2, facilitated glucose transporter member 1 (Homo sapiens) (UniProt P11166); experiment: ST_JUDE_LEISH: Cytotoxicity at 2uM final concentration against transgenic Leishmania Mexicana promastigotes LmGLUT1 that are glucose transport deficient and complemented with the human glucose transporter GLUT1. Activity is measured by DNA content using SYBR green in vitro
# Solute carrier family 2, facilitated glucose transporter member 1 (Homo sapiens), sequence (P11166 whole entry): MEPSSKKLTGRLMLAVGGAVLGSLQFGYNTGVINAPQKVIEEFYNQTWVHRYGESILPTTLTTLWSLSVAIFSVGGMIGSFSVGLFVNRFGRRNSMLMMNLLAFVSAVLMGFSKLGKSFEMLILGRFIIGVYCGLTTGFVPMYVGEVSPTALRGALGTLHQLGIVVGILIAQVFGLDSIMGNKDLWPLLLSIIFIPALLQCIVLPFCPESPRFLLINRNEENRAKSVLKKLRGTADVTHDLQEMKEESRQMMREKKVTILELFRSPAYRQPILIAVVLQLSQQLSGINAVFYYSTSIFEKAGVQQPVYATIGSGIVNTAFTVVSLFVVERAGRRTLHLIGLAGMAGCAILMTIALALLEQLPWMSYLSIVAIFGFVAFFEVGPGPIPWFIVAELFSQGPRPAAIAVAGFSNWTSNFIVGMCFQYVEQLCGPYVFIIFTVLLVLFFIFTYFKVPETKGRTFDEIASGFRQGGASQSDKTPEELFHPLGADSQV
# [2] = molecular target: Hexose transporter 1 (Plasmodium falciparum) (UniProt O97467); experiment: ST_JUDE_LEISH: Cytotoxicity at 2uM final concentration against transgenic Leishmania Mexicana promastigotes LmPfHT that are glucose transport deficient and complemented with the Plasmodium falciparum hexose transporter. Activity is measured by DNA content using SYBR green in vitro
# [3] = molecular target: Glucose transporter (Leishmania mexicana) (UniProt O61059); experiment: ST_JUDE_LEISH: Cytotoxicity at 2uM final concentration against transgenic Leishmania Mexicana promastigotes LmGT2 that are glucose transport deficient and complemented with the L. Mexicana glucose transporter 2. Activity is measured by DNA content using SYBR green in vitro
SMILES,inhibition [1],inhibition [2],inhibition [3]
CN(c1ccc(NC(=O)Nc2cc(C(F)(F)F)ccc2F)cc1)c1ccnc(NCCN2CCCC2)n1,5.11%,4.8%,4.41%
O=C(c1cc2nc3c(c(C(F)(F)F)n2n1)CCc1ccccc1-3)N1CCN2CCCC2C1 (stereo not drawn),2.06%,2.1%,2.07%
CC(C)N1CCN(CCCCNc2c3ccccc3nc3ccccc23)CC1,33%,41%,22.3%
COc1ccc(CCNc2nc(SCc3ccccc3Cl)nc3ccccc23)cc1OC,1.6%,3.03%,1.42%
COc1ccc(-c2ccc3c(-c4ccc(F)cc4)cnc(N)c3c2)cn1,-1.25%,-1.33%,-0.22%
CCc1nc(N)nc(N)c1-c1ccc(C(C)(C)C)cc1,13%,3.45%,0.88%
OC(c1ccc(Cl)cc1)(c1ccc(Cl)cc1)C(c1ccc(Cl)cc1)n1ccnc1 (stereo not drawn),8.37%,4.21%,2.69%
Nc1c(Cl)cc(C(O)CNCCCCCCOCCC=C2CCOCC2)cc1Cl (stereo not drawn),-0.91%,0.32%,-1.31%
COc1ccc(-c2ccc(S(=O)(=O)Nc3cc4c(cc3OC(C)C)CCNCC4)cc2)cc1,-2.14%,-1.7%,-2.37%
O=C(/C=C/c1ccc(Cl)c(Cl)c1)NC1CCC(CN2CCC(c3coc4ccccc34)CC2)CC1 (stereo not drawn),-1.76%,1.76%,-1.87%
Cc1cccc2nc(-c3ccc(-c4cccc(CN5CCC(C(N)=O)CC5)c4)s3)[nH]c12,-1.68%,2.17%,1.29%
O=C(Nc1ccc2c(c1)CCC2)c1ccc(N2CCN(c3ccncc3)CC2)cc1,68.7%,29.6%,68.3%
COc1ccc(CCNc2ccnc3cc(Cl)ccc23)cc1OC,2.61%,2.36%,0.21%
Nc1c2ccccc2nc2cc(Cl)ccc12,3.29%,1.91%,1.91%
CN1C(C)(C)CC(NC(=O)c2ccc(-c3nc4cc(Cl)ccc4[nH]3)cc2)CC1(C)C,1.69%,2.24%,2.7%
Cc1ccccc1C(=O)Nc1cccc(-c2nc3ncccn3c2C)c1,3.33%,3.11%,1.25%
Cc1cccc(CNc2nc(C)cc(N[C@@H](Cc3ccccc3)C(=O)NCCc3ccccc3)n2)c1,3.88%,3.72%,0.77%
O=C(NCc1cccnc1)C(c1cc2ccccc2o1)N1CCN(C(c2ccccc2)c2ccccc2)CC1 (stereo not drawn),1.36%,2.1%,0.65%
CC(C)(CN)c1nc(-c2ccc(Br)c(O)c2)c(-c2ccncc2)[nH]1,1.39%,1.51%,2.58%
Cc1cc(C)cc(OCC(O)CN(Cc2cc(Cl)cc(Cl)c2)C(=O)Nc2ccc([N+](=O)[O-])cc2)c1 (stereo not drawn),4.12%,3.99%,5.26%
Cc1sc2nc(CSc3ccccc3)nc(N3CCN(CC(=O)NC4CC4)CC3)c2c1C,-0.96%,-2.01%,-1.85%
O=C(Nc1ccc(OC2CCN(Cc3ccc(F)cc3)CC2)c(Cl)c1)c1ccoc1,2.65%,2.09%,3.99%
O=C(C1COc2ccccc2O1)N(CCCn1ccnc1)Cc1csc(-c2ccc(CNCc3ccccc3)cc2)n1 (stereo not drawn),3.99%,4.14%,2.05%
COc1ccc2[nH]ccc(=NN=Cc3ccc(N(C)C)cc3)c2c1,2.69%,3.94%,0.57%

SMILES,inhibition [1],inhibition [2],inhibition [3]
CCCCCC(C)(C)NC[C@@H](O)[C@H](Cc1ccccc1)NC(=O)c1cc(NCC)cc(N2CCCC2=O)c1,-0.4%,0.68%,-1.82%
CCOC(=O)c1c(C)n(-c2ccccc2)c2ccc(OC(=O)c3ccc(S(=O)(=O)N(CC)CC)cc3)cc12,4.6%,5.12%,5.12%
c1ccc2c(NCCc3c[nH]cn3)c3ccccc3nc2c1,0.58%,4.05%,2.23%
O=C(Nc1ccc(CN2CCOCC2)cc1)c1ccc(-c2ccc(Cl)cc2)o1,-0.08%,-0.82%,-4.75%
COc1ccc2ncc(F)c(CCN3CC(O)C(CNCc4nc5c(cc4Cl)OCC(=O)N5)C3)c2n1 (stereo not drawn),0.46% and 5.05% and 0.19%,-1.18% and 4.64% and 0.49%,-0.57% and 3.05% and -1.68%
CCCNCc1ccc(-c2ccc(CN(CCOC)C(=O)CCc3ccc(OC)cc3)cc2)nc1,0.6%,-1.02%,1.11%
COc1ccc(CN2CCCN(Cc3cccc(NC(=O)c4cc5ccccc5s4)c3)CC2)cc1,0.39%,-0.1%,-1.39%
CC(CNC(=N)c1cccc(C(=N)NCC(C)Oc2cccc(C3CCCCC3)c2)n1)Oc1cccc(C2CCCCC2)c1 (stereo not drawn),5.5%,4.37%,0.74%
c1ccc2c(C3CCN(CCCCOc4ccc5c(c4)CCN(CC4CC4)CC5)CC3)c[nH]c2c1,70.5%,43.6%,6.07%
CCN(c1ccc(O)c(CN2CCCCC2)c1)c1ccc([N+](=O)[O-])cn1,2.79%,1.08%,0.72%
CC[C@H](C)[C@H](NC(=O)[C@H](CC1CCCCC1)[C@H](CC)N(O)C=O)C(=O)Nc1ccccn1,8.41%,8.39%,8.25%
Fc1ccc2[nH]c(-c3cccc(-c4cccc(CNCc5cnn(-c6ccccc6)n5)c4)c3)nc2c1,6.56%,8.75%,7.46%
COc1cc(NC(=O)N2CCc3ccc(OCCC4CCCN4C)cc32)cc(C(F)(F)F)c1 (stereo not drawn),-0.5%,0.15%,-0.48%
CCOC(=O)c1ccc(NC(=O)Nc2ccc(Cn3ncc(N4CCCNCC4)c(Cl)c3=O)cc2)cc1,8.8%,12.6%,7.11%
CC(=O)Nc1ccc(C(=O)Nc2cccc(-c3ccc(-c4nc5cccc(C)c5[nH]4)cc3)c2)cn1,4.86%,4.51%,4.91%
CS(=O)(=O)c1ccc(CCNCc2ccc(-c3ccc(CN(C(=O)c4ccco4)C4CCN(Cc5ccccc5)CC4)cc3)nc2)cc1,1.33%,0.67%,4.41%
c1ccc(-c2nc(Nc3ccncc3)sc2-c2ccccc2)cc1,4.18%,4.94%,1.21%
COCCNCc1cccc(-c2ccc(CNC3CCN(Cc4ccccc4)CC3)cc2)c1,1.41%,3.3%,4.63%
COC(=O)[C@@H](NC(=O)[C@H](Cc1ccc(OC)c(OC)c1)Nc1ccc(C#N)c2ccccc12)c1ccc(O)cc1,10.1%,16.6%,6.41%
C[C@@H](Oc1cc(-n2cnc3cc(SCCN4CCN(C)CC4)ccc32)sc1C(N)=O)c1ccccc1Cl,35.4%,40.9%,23.6%
C[C@H](NC(=O)c1c(OC2CN(C(c3ccccc3)c3ccccc3)C2)c(-c2ccccc2)nc2ccccc12)C1CCCCC1,2.01%,0.08%,0.33%
O=C(Cc1ccccc1)NC(c1ccccc1)c1ccc2cccnc2c1O (stereo not drawn),2.31%,0.51%,-1.17%
O=C(NCCN1CCC(NC(=O)c2ccc(-c3ccccn3)s2)CC1)c1cccc(C(F)(F)F)c1,3.66%,2.93%,3.43%
O=C(Nc1ccc(Cl)c(Cl)c1)N1CCC(CNCc2cccc([N+](=O)[O-])c2)CC1,3.92%,4.18%,5.3%

SMILES,inhibition [1],inhibition [2],inhibition [3]
CCN(CCCN1CCCCC1)c1cc(C)nc(Nc2cc(C)ccc2C)n1,-1.92%,0.68%,-0.58%
CCCCCN1CCC(NS(=O)(=O)c2cccc(C(=O)Nc3cccc(C(F)(F)F)c3)c2)C1 (stereo not drawn),1.68%,1.1%,4.07%
COc1cc(C(F)(F)F)c2cc(CNCCCNc3nc4ccccc4[nH]3)[nH]c2c1,1.29%,2.11%,2.95%
Cc1cc(-c2ccnc(Nc3cccc(C#N)c3)n2)cc(C)c1O,13.8%,16%,7.83%
O=C(N[C@@H](Cc1ccccc1)C(=O)NCCN1CCCCC1)c1ccc(O)c(-c2ccc(Cl)c(Cl)c2)c1,1.95%,3.59%,0.78%
CCOc1cc(C(=O)NC2CCN(Cc3ccccc3)CC2)ccc1-c1nc2cc(Cl)c(F)cc2[nH]1,3.61%,2.49%,3.19%
O=C(Nc1nc(-c2ccccn2)cs1)c1ccc(Br)s1,-1.89%,4.54%,0.61%
Cc1[nH]c(C)c(-c2ccc(CCc3ccc(N)cc3)cc2)c(=O)c1Cl,4.43%,6.39%,1.77%
[O-][S+]1c2ccccc2Sc2ccccc21,2.27%,3.44%,1.95%
c1ccc2c(Nc3ccc(Oc4ccc(Nc5c6ccccc6nc6ccccc56)cc4)cc3)c3ccccc3nc2c1,2.32%,0.88%,-1.82%
CC1CN(c2cc(=O)n(Cc3cccc(NC(=O)Nc4ccc(-c5ccccc5)cc4)c3)cn2)CC(C)N1 (stereo not drawn),1.17%,2.06%,-1.85%
CCNc1cc(C(=O)N[C@@H](Cc2ccccc2)[C@H](O)CNC(C)(C)CCCC(C)C)cc(N2CCCCS2(=O)=O)c1,-0.28%,0.88%,-0.83%
CC(C)(C)c1ccc(NC(=O)c2cccc(CN3CCCN(Cc4cccc(C#N)c4)CC3)c2)cc1,5.1%,1.26%,0.63%
COc1ccc(Cn2c(Nc3cccc(C(F)(F)F)c3)nc3ccc(C(=O)NCCN4CCCC4)cc32)cc1Cl,8.87%,6.74%,14.2%
Cc1ccc(/C=C/C(=O)NC2CCC(N3CCC(c4ccccc4C)CC3)CC2)cc1F (stereo not drawn),15.1%,17.5%,13.7%
CN(C)c1ccc(NC(=O)Nc2ccnc3ccccc23)cc1Br,8.81%,8.16%,6.85%
CC1CN(S(=O)(=O)c2ccc(NC(=O)c3cc(-c4ccccc4O)n[nH]3)cc2)CC(C)O1 (stereo not drawn),4.88%,5.64%,4.67%
COc1ccc(Nc2nc(N3CCCC3)c3ccccc3n2)cc1,17.6%,19.6%,14.3%
CCCCCC(=O)NCC(NCCCNc1cc(=O)c2ccccc2[nH]1)c1cc(Br)cc(Br)c1 (stereo not drawn),5.16%,2.44%,5.39%
O=c1c2c([nH]c3cc(Cl)ccc13)CCCC2,4.95%,3.08%,3.09%
CCOC(=O)C(CO)NC(=O)c1ccc([N+](=O)[O-])o1 (stereo not drawn),2.12%,2.06%,5.24%
Cc1cccc(CNc2nc(C)cc(N[C@@H](Cc3ccccc3)C(=O)NCCOc3ccccc3)n2)c1,16.6%,15.8%,11.4%
CC(C)CNCc1ccc(-c2cccc(CN(C(=O)NCCc3ccccc3)C3CCN(Cc4ccccc4)CC3)c2)cc1,9.24%,11%,8.02%

# From ChEMBL document CHEMBL3433997, “St. Jude Leishmania screening dataset” (2016)
